# Measurements as given in PubChem BioAssay.
# Records with an inconclusive call do not appear. Activity calls are given as the source filed them. Unless noted, no cut-off is given here; in the data, nearly all actives have AC50 up to about 26 µM.
# How the values were obtained:
# [1] = growth inhibition of DIPG glioma cells, dose response, cell-based, SU-DIPG-XVII, MIPE5.0, CellTiter-Glo, qHTS (AID 1347060); details: SU-DIPG-XVII viability, CellTiter-Glo ATP luminescence;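 for AC50: cells exposed to compound for 48 hours before viability readout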
# [2] = viability loss in pontine glioma line – cell-based, SU-DIPG-XXV, MIPE5.0, CellTiter-Glo, qHTS, dose response (AID 1347065); details: CellTiter-Glo ATP luminescence;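 note: cells exposed to compound for 48 hours before ATP readout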
# [3] = JHH-DIPG-1 glioma cell viability, MIPE5.0 library, CellTiter-Glo luminescence, qHTS (AID 1347067); details: JHH-DIPG-1 glioma viability, CellTiter-Glo ATP luminescence;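 note: cells exposed to compound for 48 hours before readout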
# [4] = SU-DIPG-XXV glioma cell viability, MIPE5.0 library, qHTS (AID 1347068; cut-off not given, nearly all actives have IC50 up to about 30 µM;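 for IC50: cells exposed to compound for 48 hours before viability readout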)
# [5] = sensitizers of A549 cells to miR-34 induction, primary screen, imaging, A549 dox-inducible miR-34, nuclei and caspase counts (AID 1347080;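 active = compounds whose cell count with miR-34 switched on is under 0.7 times the count with it off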); details: A549 miR-34 inducible, Hoechst nuclei count, 48 h
# [6] = survival rescue of mitochondrial mutant cells in low glucose, primary screen, MELAS cybrids, Rieske KO mouse fibroblasts, CellTiter-Glo (AID 1508586;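 active = mean z-score across replicates of 1.96 or higher in either the MELAS or the Rieske mutant cell line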;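 note: z relative to plate mean and SD of compound and empty wells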)
# [7] = liver-stage malaria parasite growth inhibition, primary screen, cell-based, HepG2, luciferase luminescence, HepG2 viability (AID 624349; in the data active = parasite load remaining mostly below about 12%, no sharp cut-off; inactive = mostly above about 10%;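 note: 100% = mean of DMSO negative control wells on the same plate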); details: P. berghei liver stage in HepG2, luciferase luminescence, concentration not given here; parasite load remaining: stronger effect = lower value; viability: measured here: HepG2 viability without parasites
# [8] = ovarian cancer cell viability with rucaparib, profiling panel, oncology-focused library, rucaparib conditional (AID 1508598;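 active = normalized viability below 100% at a tested concentration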); details: patient-derived ovarian cancer cells, CellTiter-Glo viability, 144 h, stronger effect = lower value
# [9] = SU-DIPG-VI glioma cell viability, MIPE4.0 library, CellTiter-Glo luminescence, qHTS (AID 1347066; cut-off not given, nearly all actives have AC50 up to about 30 µM;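 note: cells exposed to compound for 48 hours before readout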); details: CellTiter-Glo ATP luminescence
# [10] = stronger effect = lower value, cell number ratio, induced over uninduced
# [11] = measured here: relative caspase fold change +Dox/-Dox
# [12] = measured here: total cells with miR-34 induction, stronger effect = lower value
# [13] = measured here: total cells without miR-34 induction
# [14] = MELAS cybrid survival, CellTiter-Glo 48 h, stronger effect = higher value
# [15] = Rieske KO mouse fibroblast survival, CellTiter-Glo 72 h
smiles,measurement,setting,value
Cc1cc(OCc2nnc(SC3CCCC3)n2-c2cccnc2)ccc1-c1ccc(S(C)(=O)=O)cc1,AC50,[1],8.33 µM (active)
same,AC50,[2],8.33 µM (active)
same,AC50,[3],2.09 µM (active)
same,outcome,[4],inactive
same,fold change,[5]; [10],0.88 (inactive)
same,fold change,[5]; [11],0.499
same,cell count,[5]; [12],1100
same,cell count,[5]; [13],1250
same,z-score,[6]; [14],0.698 (inactive)
same,z-score,[6]; [15],-0.0239
COc1cc2ncnc(Nc3ccc(O)c(Br)c3)c2cc1OC,parasite load remaining,[7],33.2% (inactive)
same,viability,[7],98.7%
same,AC50,[1],16.6 µM (active)
same,AC50,[2],14.8 µM (active)
same,AC50,[3],13.2 µM (active)
same,fold change,[5]; [10],0.645 (active)
same,fold change,[5]; [11],0.931
same,cell count,[5]; [12],3410
same,cell count,[5]; [13],5290
same,z-score,[6]; [14],-0.521 (inactive)
same,z-score,[6]; [15],-0.0359
[2H]C([2H])(Nc1nc(-c2ccccc2C([2H])(C([2H])([2H])[2H])C([2H])([2H])[2H])ncc1C)c1ccc(-n2ccnn2)cc1,outcome,[1],inactive
same,outcome,[2],inactive
same,outcome,[4],inactive
CC(Nc1ncnc2nc[nH]c12)c1cc2cccc(Cl)c2c(=O)n1-c1ccccc1 (stereo not given),AC50,[1],18.6 µM (active)
same,AC50,[2],18.6 µM (active)
same,fold change,[5]; [10],0.872 (inactive)
same,fold change,[5]; [11],0.835
same,cell count,[5]; [12],6590
same,cell count,[5]; [13],7550
same,z-score,[6]; [14],-0.147 (inactive)
same,z-score,[6]; [15],-0.173
C=CC(=O)Nc1cccc(Nc2nc(Nc3ccc(Oc4ccnc(C(=O)NC)c4)cc3)ncc2F)c1,AC50,[1],10.5 µM (active)
same,AC50,[2],7.42 µM (active)
same,AC50,[3],14.8 µM (active)
same,IC50,[4],13.2 µM (active)
same,fold change,[5]; [10],0.924 (inactive)
same,fold change,[5]; [11],0.336
same,cell count,[5]; [12],4090
same,cell count,[5]; [13],4430
same,z-score,[6]; [14],1.34 (inactive)
same,z-score,[6]; [15],1.7
Cc1cc(N2CCOCC2)ccc1Nc1nc(NC2CCCCC2)c2[nH]cnc2n1,AC50,[1],2.35 µM (active)
same,AC50,[2],7.42 µM (active)
same,AC50,[3],14.8 µM (active)
same,IC50,[4],20.9 µM (active)
same,fold change,[5]; [10],0.907 (inactive)
same,fold change,[5]; [11],0.505
same,cell count,[5]; [12],3720
same,cell count,[5]; [13],4100
same,z-score,[6]; [14],-0.538 (inactive)
same,z-score,[6]; [15],-2.79
C=CC(=O)N1CC(N2CCN(C(=O)CNc3cc(C4(C)CC4)c(Cl)cc3O)CC2)C1,outcome,[1],inactive
same,outcome,[2],inactive
same,outcome,[4],inactive
COc1ccc(CNc2nc(N(CCO)CCO)nc3c2ncn3C(C)C)cc1,parasite load remaining,[7],40.6% (inactive)
same,viability,[7],84%
same,AC50,[1],7.42 µM (active)
same,AC50,[2],10.5 µM (active)
same,AC50,[3],5.25 µM (active)
same,IC50,[4],11.8 µM (active)
CC(C)Oc1ccc(C(=O)N[C@H](CNC(=O)CN(C)C)Cc2ccc(-c3cn4cccc([C@H](C)O)c4n3)cc2)cc1Cl,AC50,[1],0.0525 µM (active)
same,AC50,[2],0.0295 µM (active)
same,outcome,[3],inactive
same,viability,"[8]; at 0.000305 µM, OCI-C5x cells, with rucaparib 10 µM, 100% = cells with rucaparib alone",116% (inactive)
same,viability,"[8]; at 0.000305 µM, OCI-C5x cells, without rucaparib",118% (inactive)
same,viability,"[8]; at 0.000305 µM, OCI-P5x cells, with rucaparib 20 µM, 100% = cells with rucaparib alone",118% (inactive)
same,viability,"[8]; at 0.000305 µM, OCI-P5x cells, without rucaparib",103% (inactive)
same,viability,"[8]; at 0.00122 µM, OCI-C5x cells, with rucaparib 10 µM, 100% = cells with rucaparib alone",112% (inactive)
same,viability,"[8]; at 0.00122 µM, OCI-C5x cells, without rucaparib",123% (inactive)
same,viability,"[8]; at 0.00122 µM, OCI-P5x cells, with rucaparib 20 µM, 100% = cells with rucaparib alone",107% (inactive)
same,viability,"[8]; at 0.00122 µM, OCI-P5x cells, without rucaparib",107% (inactive)
same,viability,"[8]; at 0.00488 µM, OCI-C5x cells, with rucaparib 10 µM, 100% = cells with rucaparib alone",117% (inactive)
same,viability,"[8]; at 0.00488 µM, OCI-C5x cells, without rucaparib",115% (inactive)
same,viability,"[8]; at 0.00488 µM, OCI-P5x cells, with rucaparib 20 µM, 100% = cells with rucaparib alone",107% (inactive)
same,viability,"[8]; at 0.00488 µM, OCI-P5x cells, without rucaparib",101% (inactive)
same,viability,"[8]; at 0.0195 µM, OCI-C5x cells, with rucaparib 10 µM, 100% = cells with rucaparib alone",69.6% (active)
same,viability,"[8]; at 0.0195 µM, OCI-C5x cells, without rucaparib",73.7% (active)
same,viability,"[8]; at 0.0195 µM, OCI-P5x cells, with rucaparib 20 µM, 100% = cells with rucaparib alone",76.4% (active)
same,viability,"[8]; at 0.0195 µM, OCI-P5x cells, without rucaparib",38.4% (active)
same,viability,"[8]; at 0.0781 µM, OCI-C5x cells, with rucaparib 10 µM, 100% = cells with rucaparib alone",57.4% (active)
same,viability,"[8]; at 0.0781 µM, OCI-C5x cells, without rucaparib",72.4% (active)
same,viability,"[8]; at 0.0781 µM, OCI-P5x cells, with rucaparib 20 µM, 100% = cells with rucaparib alone",66.4% (active)
same,viability,"[8]; at 0.0781 µM, OCI-P5x cells, without rucaparib",30.8% (active)
same,viability,"[8]; at 0.313 µM, OCI-C5x cells, with rucaparib 10 µM, 100% = cells with rucaparib alone",57.8% (active)
same,viability,"[8]; at 0.313 µM, OCI-C5x cells, without rucaparib",65% (active)
same,viability,"[8]; at 0.313 µM, OCI-P5x cells, with rucaparib 20 µM, 100% = cells with rucaparib alone",62.3% (active)
same,viability,"[8]; at 0.313 µM, OCI-P5x cells, without rucaparib",28.3% (active)
same,viability,"[8]; at 1.25 µM, OCI-C5x cells, with rucaparib 10 µM, 100% = cells with rucaparib alone",61.8% (active)
same,viability,"[8]; at 1.25 µM, OCI-C5x cells, without rucaparib",72.8% (active)
same,viability,"[8]; at 1.25 µM, OCI-P5x cells, with rucaparib 20 µM, 100% = cells with rucaparib alone",62.6% (active)
same,viability,"[8]; at 1.25 µM, OCI-P5x cells, without rucaparib",26.8% (active)
same,viability,"[8]; at 5 µM, OCI-C5x cells, with rucaparib 10 µM, 100% = cells with rucaparib alone",79.5% (active)
same,viability,"[8]; at 5 µM, OCI-C5x cells, without rucaparib",89.6% (active)
same,viability,"[8]; at 5 µM, OCI-P5x cells, with rucaparib 20 µM, 100% = cells with rucaparib alone",63.4% (active)
same,viability,"[8]; at 5 µM, OCI-P5x cells, without rucaparib",25.3% (active)
Cn1cc(-c2ccc(F)c(C(F)(F)F)c2)nc1C1CCN(c2ncnc3[nH]ncc23)CC1,outcome,[1],inactive
same,outcome,[2],inactive
same,outcome,[4],inactive
Nc1nc(OC(c2ccc(-c3cccc(F)c3)cc2)C(F)(F)F)cc(-c2ccc(C[C@H](N)C(=O)O)cc2)n1 (stereo not given in full),outcome,[1],inactive
same,outcome,[2],inactive
same,outcome,[4],inactive
CCCC1OC2C[C@H]3[C@@H]4CCC5=CC(=O)C=C[C@]5(C)[C@H]4C(O)C[C@]3(C)[C@]2(C(=O)CO)O1 (stereo not given in full),outcome,[1],inactive
same,outcome,[9],inactive
same,outcome,[4],inactive
C[C@H](NC(=O)CCC(F)(F)F)C(=O)N[C@@H]1C(=O)N(CCO)c2ncccc2-c2ccccc21,outcome,[1],inactive
same,outcome,[3],inactive
O=C(/C=C/N1C[C@H]2C[C@@H]1CN2c1ccccn1)c1ccccc1O,outcome,[1],inactive
same,outcome,[3],inactive
COCCOC(=O)N1CCN(S(=O)(=O)c2cc(F)c(Oc3ccc(Cl)cc3)c(F)c2)C(C(=O)NO)C1 (stereo not given),outcome,[1],inactive
same,AC50,[3],16.6 µM (active)
same,IC50,[4],20.9 µM (active)
Cc1[nH]nc2ncc(C(=O)N3CCC[C@H]3c3ccc(Cl)cc3)cc12,outcome,[1],inactive
same,outcome,[2],inactive
same,outcome,[4],inactive
